The inhibition is the drop in the measured response relative to a control, in per cent.

This test deals with Sigma receptor 2. Description: radioligand displacement at receptors and transporters – biochemical, PDSP panel, Set 2, late-stage follow-up (AID 504381). Conditions: PDSP radioligand binding panel, at 10 µM, hits give high values.

Unmarked numbers belong to inactive results. No rule for the calls is given here.

In the case of `CC(=O)c1ccc2c(c1)Nc1ccccc1S2`, the inhibition was -12.2%.

For the origin of these results see PubChem BioAssay AID504381 (The Scripps Research Institute Molecular Screening Center, 2011).
